TDP1 cell noCPT – qHTS for Inhibitors of human tyrosyl-DNA phosphodiesterase 1 (TDP1): qHTS in cells in absence of CPT | DT40 Tdp1-/- hTDP1 cells, no CPT, ATP luminescence, 48 h | Potency, µM (highest dose often 46.2 µM), inactives show top-dose activity change, negative = growth inhibition, hits mostly inhibitors | hit rate 15% among 420,000 | AID 686978, 2013; note: potency is the fitted concentration of half-maximal effect; nearly all actives have a fitted effect of over 55% in size
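Chicken DT40 Tdp1-/- cells complemented with human TDP1, screened without camptothecin (DMSO vehicle only), 400 cells/well. Compounds pin-transferred, cells incubated at 37 °C for at least 48 hr. Growth read as ATP-dependent luminescence (CellTiter-Glo, 30 min at RT).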
IL-1B inflam inh – inflammasome signaling inhibition, IL-1 beta readout. AID 743279. hit rate 4.7% among 360,000. activity change, % at 57.5 µM. THP-1 LPS/ATP IL-1B secretion, AlphaLISA, 16 h; hits give low values; in the data active = activity change below about -50%; inconclusive = mostly about -30% to -49%
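Secreted IL-1B measured by AlphaLISA bead assay after 16 h compound exposure of THP-1 cells; compounds (final up to 57.5 uM) added 1 h before LPS (250 ng/mL) and ATP (1.25 mM) stimulation; lower signal means less secretion.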
HT1080NT lethal – kills 2HG-producing HT-1080-NT fibrosarcoma cells; hit rate 1.6% among 360,000; HT-1080-NT fibrosarcoma viability, CellTiter-Glo ATP luminescence, 48 h; Potency, µM (doses to about 46.1 µM), for inactives: at the highest dose activity, negative = less viability, hits mostly cytotoxic; AID 686970;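 note: NT is the 2HG producing partner of a matched IDH1 knockdown line; potency is the fitted concentration of half-maximal effect; 0% = DMSO-treated cells and -100% = media-only wells without cells; nearly all actives have a fitted effect of over 55% in size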
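Viability of the 2HG-overproducing fibrosarcoma line after 48 hours of compound exposure at 37 degrees C was determined by luminescence with CellTiter-Glo, and concentration-effect curves were then fitted and categorized.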
DT40 TDP1 CPT – DT40-hTDP1 cell growth loss with CPT; chicken DT40 Tdp1-/-;hTDP1 cells + 20 nM CPT, ATP luminescence, 48 h; Potency, µM (top dose mostly 46.2 µM), inactives show top-dose activity change, negative = growth inhibition, hits mostly inhibitors; hit rate 12% among 420,000; AID 686979; note: potency is the fitted concentration of half-maximal effect; nearly all actives have a fitted effect of over 55% in size
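Chicken DT40 Tdp1-/- cells stably complemented with human TDP1 were seeded at 400 cells/well in medium containing 20 nM camptothecin, exposed to pin-transferred compounds, and grown at 37 °C for at least 48 hr. Viability was read as ATP luminescence.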
HT1080 IDH1KD tx – toxicity to HT-1080 IDH1 knockdown cells (counter line) | HT-1080 IDH1 knockdown viability, ATP luminescence, 48 h | Potency, µM (titrated, usually from 46.1 µM), without a hit: top-dose activity, negative = toxicity, hits mostly cytotoxic | hit rate 2% among 360,000 | AID 686971;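 note: potency is the fitted concentration of half-maximal effect; 0% = DMSO wells and -100% = cell-free medium wells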
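Cytotoxicity counter-line: IDH1KD HT-1080, 48 h, CellTiter-Glo. Curves classed by r2, magnitude and activity.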
Active calls of the source: *; ? = inconclusive; / = no result given; [ ] = dose if it differs, or a comment. Hits are enriched below; roughly 19% of the tested compounds scored in any of these assays. Unless noted, calls come from the whole dose curve; as a rule, active = well fitted curve in the direction sought with a large enough effect; inconclusive = small, poorly fitted or top-dose-only effect, or another doubt; inactive = no such curve, though single readings can be large; an effect the other way counts as inactive or inconclusive. Unless noted, % is set by controls: 0 for no effect and ±100 for the full control effect.

SMILES	TDP1 cell noCPT	IL-1B inflam inh	HT1080NT lethal	DT40 TDP1 CPT	HT1080 IDH1KD tx
Cc1ccc(S(=O)(=O)N2C[C@H]3C(=O)C[C@@H](c4ccccc4)N(S(=O)(=O)c4ccccc4C)[C@H]3C[C@H]2c2ccccc2)cc1	?	5.7	18.8%	?	6.5%
CCCc1c(C(=O)N2CCN(c3ccccc3OC)CC2)cnn1-c1ccccc1	18.4µM*	-1.8	-10.1%	?	-1.1%
CCOCCCNC(=S)N1CCCC(c2nc3ccc(C)cc3[nH]2)C1 (stereo unspecified)	?	8.6	-2.0%	-27.4%	-13.8%
CCCN(Cc1cc2ccccc2[nH]c1=O)C(=O)c1cccc([N+](=O)[O-])c1	?	19.1	5.4%	-17.4%	13.5%
O=C(CCCN1C(=O)/C(=C\c2cccs2)SC1=S)Nc1ccccc1O	?	-5.0	-11.7%	?	-15.4%
CSc1ccccc1C(=O)C1CCCN(S(=O)(=O)c2c(C)noc2C)C1 (stereo unspecified)	?	4.5	-13.4%	?	-2.5%
CCOC(=O)C(=O)Nc1c(C(=O)Nc2cccc(F)c2)oc2ccccc12	-13.7%	/	/	-5.4%	/
O=C(c1ccco1)N1CCCN(Cc2nc(-c3ccc4c(c3)OCO4)no2)CC1	16.4µM*	3.7	-16.5%	-10.4%	-0.7%
COc1ccccc1NC(=O)Nc1ccc(-n2ccc(C(F)(F)F)n2)cc1	25.9µM*	-71.2*	-26.5%	?	-23.4%
Cc1ccc(NC(=O)Cn2cc(S(=O)(=O)N3CCCC3)c(S(=O)(=O)N3CCCC3)c2)cc1F	-14.5%	/	/	-16.0%	/
CCc1ccc(-c2nc3c(=O)n(C)c(=O)nc-3n(CC)n2)cc1	2.82µM*	/	/	2.82µM*	/
CCCc1c(-c2cccc(F)c2)ncn1CCc1ccccc1OC	14.6µM*	-77.9*	?	?	?
CCCCNC(=O)C1(NC(=O)Nc2ccc(C)cc2)CCCCC1	?	-2.3	3.9%	7.31µM*	?
CC(C)(C)NC(=O)CSc1nc2cccnc2n1C1CCCCC1	?	28.4	2.1%	?	0.5%
CC(=O)SC[C@@H](Cc1ccccc1)C(=O)NCC(=O)OCc1ccccc1	-24.7%[21.1 µM]	/	/	-6.9%[21.1 µM]	/
CCc1ccc(NC(=O)CCc2c(C)nc3nc(-c4cc(OC)cc(OC)c4)nn3c2C)cc1	3.6%	/	/	-7.7%	/
CCCCc1c(-c2cccc(Br)c2)ncn1CCc1ccccc1OC	5.8µM*	-72.0*	14.6µM*	5.8µM*	?
CCc1ccc(NC(=O)c2cc3c(=O)n(Cc4cccs4)ccc3nc2C)cc1	18.4µM*	/	/	16.4µM*	/
CC1CCCN(c2ccc(/C=C(\C#N)c3nn(-c4ccccc4)c(N)c3C#N)cc2[N+](=O)[O-])C1 (stereo unspecified)	20.6µM*	?	-1.7%	?	-5.8%
CC1(C(=O)NCC2CCOCC2)Cc2c(-c3cccc(C(F)(F)F)c3)ccnc2O1 (stereo unspecified)	3.26µM*	72.4	?	5.17µM*	3.66µM*
COc1ccc(C(=O)COc2ccc(C)cc2NC(C)=O)cc1	20.6µM*	-4.1	-11.8%	?	-12.4%
O=C(c1ccc2ccccc2c1)C1CCCN(C(=O)CN2C(=O)CSC2=O)C1 (stereo unspecified)	-14.1%	-0.6	15.4%	-8.5%	14.4%
Cc1ccc2[nH]c3c(c2c1)CCCC3C(N)=O (stereo unspecified)	9.7%	33.1	-2.8%	-4.3%	-1.3%
CCN(CC)c1ncnc2c1cnn2Cc1ccc(C)cc1	11.6µM*	0.5	-12.4%	?	-14.1%
COc1ccc(Cl)cc1S(=O)(=O)N1CCN(C(=O)c2cc(-c3ccc(Br)cc3)n[nH]2)CC1	9.2µM*	/	/	11.6µM*	/
Cc1ccc(CNC(=O)Cc2ccc(Br)cc2)cc1	7.31µM*	31.0	23.1µM*	9.2µM*	8.2µM*
CC(Nc1nc(-c2ccccc2F)nc2ccccc12)c1ccccc1 (stereo unspecified)	?	-90.0*	-16.1%	-21.6%	-4.4%
